Results from PubChem BioAssay (NCI).
This is part of a sample that, as a whole, favours compounds with a hit. Of some 79,000 tested, about 15% had one in any assay. The source made the active and inactive calls. Rule as the data show it: active = growth inhibition above about 70%; inactive = the rest.

Columns and labels:
[1] = NCI Yeast Anticancer Drug Screen. Data for the rad50 strain (AID 155);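 also: 0% = growth of vehicle-only cultures of the same strain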; conditions: S. cerevisiae rad50 strain growth inhibition, active compounds read high
Summary of the method: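 Cells are treated with compound, grown, and their growth is then scored against vehicle-only cultures of the same repair-deficient yeast strain.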

[2] = NCI Yeast Anticancer Drug Screen. Data for the mec2-1 strain (AID 157); conditions: S. cerevisiae mec2-1 strain, active compounds read high
Summary of the method: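 Using mec2-1 yeast: add compound, measure growth, express inhibition versus vehicle-treated cultures.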

[3] = NCI Yeast Anticancer Drug Screen. Data for the sgs1 mgt1 strain (AID 161);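 also: 0% = growth of cultures given vehicle only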; conditions: S. cerevisiae sgs1 mgt1 strain, active compounds read high
Summary of the method: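 Percent growth inhibition was derived by comparing compound-exposed mutant yeast with vehicle-exposed cultures. The strain carries alterations in DNA damage repair.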

[4] = NCI Yeast Anticancer Drug Screen. Data for the cln2 rad14 strain (AID 165);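 also: 0% = growth equal to vehicle treated cultures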; conditions: S. cerevisiae cln2 rad14 strain, active compounds read high
Summary of the method: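 Yeast strain cln2 rad14, bearing defects in cell cycle control and DNA repair, serves as the test system; values reflect growth inhibition compared with vehicle.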

[5] = NCI Yeast Anticancer Drug Screen. Data for the bub3 strain (AID 167); conditions: S. cerevisiae bub3 mutant strain, active compounds read high
Summary of the method: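 Part of a panel of yeast mutants defective in DNA damage repair or cell cycle regulation. Each strain is grown with compound, and inhibition is calculated relative to solvent-treated cultures.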

[6] = NCI Yeast Anticancer Drug Screen. Data for the mlh1 rad18 strain (AID 175); conditions: S. cerevisiae mlh1 rad18 strain growth inhibition, active compounds read high
Summary of the method: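 Steps: expose repair-defective yeast to compound; measure growth; express inhibition against vehicle-treated controls.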

[7] = at 5.0 µM (retest, dose inferred, filed as 0.5)
[8] = at 50.0 µM (retest, dose inferred, filed as 5.0)

Measured: growth inhibition

O=C(c1ccc([N+](=O)[O-])cc1)c1[nH]c2ccccc2c(=O)c1-c1ccccc1
inactive: [1]; [7] -2% | [2]; [7] 14% | [3]; [7] 0% | [4]; [7] -3% | [5]; [7] -2% | [6]; [7] 25%
active: [1]; [8] 96% | [1]; at 50.0 µM 98% | [2]; [8] 99% | [2]; at 50.0 µM 99% | [3]; [8] 99% | [3]; at 50.0 µM 98.6% | [4]; [8] 95% | [4]; at 50.0 µM 98.6% | [5]; [8] 98% | [5]; at 50.0 µM 98.7% | [6]; [8] 99% | [6]; at 50.0 µM 99%

CC(=O)Sc1ccccc1C(=O)NCc1ccc(Cl)cc1
inactive: [1]; [7] 2% | [2]; [7] -8% | [3]; [7] 2% | [4]; [7] -12% | [5]; [7] 0% | [6]; [7] 13%
active: [1]; [8] 97% | [1]; at 50.0 µM 97.8% | [2]; [8] 98% | [2]; at 50.0 µM 99% | [3]; [8] 97% | [3]; at 50.0 µM 97.8% | [4]; [8] 94% | [4]; at 50.0 µM 98.5% | [5]; [8] 96% | [5]; at 50.0 µM 98.5% | [6]; [8] 96% | [6]; at 50.0 µM 98.7%

Cc1ccc(C)c2[nH]c(-c3ccccc3)cc12
inactive: [1]; [7] -1% | [2]; [7] -37% | [3]; [7] 0% | [4]; [7] 0% | [5]; [7] -5% | [6]; [7] -1%
active: [1]; [8] 99% | [1]; at 50.0 µM 99.3% | [2]; [8] 99% | [2]; at 50.0 µM 99.2% | [3]; [8] 99% | [3]; at 50.0 µM 99.3% | [4]; [8] 99% | [4]; at 50.0 µM 99.1% | [5]; [8] 99% | [5]; at 50.0 µM 99.2% | [6]; [8] 99% | [6]; at 50.0 µM 99.2%

Cc1cc2ccccc2c[n+]1Cc1ccc2ccccc2n1
inactive: [1]; [7] -6% | [1]; [8] -1% | [1]; at 50.0 µM 53.6% | [2]; [7] 9% | [2]; [8] 45% | [2]; at 50.0 µM 29.4% | [3]; [7] -13% | [3]; [8] 12% | [3]; at 50.0 µM 65.4% | [4]; [7] -8% | [4]; [8] -24% | [4]; at 50.0 µM 21.6% | [5]; [7] -5% | [5]; [8] 23% | [5]; at 50.0 µM 49.3% | [6]; [7] 1% | [6]; [8] 41% | [6]; at 50.0 µM 69.3%

CC(C)c1ccc(C(C)C)c(O)c1O
inactive: [1]; [7] 13% | [2]; [7] 24% | [3]; [7] 22% | [4]; [7] 21% | [4]; [8] 63% | [4]; at 50.0 µM 53.2% | [5]; [7] 7% | [5]; [8] 67% | [6]; [7] 7% | [6]; at 50.0 µM 69.8%
active: [1]; [8] 72% | [1]; at 50.0 µM 82% | [2]; [8] 73% | [2]; at 50.0 µM 87.3% | [3]; [8] 79% | [3]; at 50.0 µM 88% | [5]; at 50.0 µM 87.2% | [6]; [8] 94%

CC(C)C1=CC(=O)C2=C(CCC3C(C)(C(=O)O)CCC[C@]23C)C1=O (stereo not given in full)
inactive: [1]; [7] 7% | [2]; [7] 28% | [3]; [7] 20% | [4]; [7] 15% | [5]; [7] 54% | [6]; [7] 21%
active: [1]; [8] 99% | [1]; at 50.0 µM 92.2% | [2]; [8] 99% | [2]; at 50.0 µM 93% | [3]; [8] 99% | [3]; at 50.0 µM 93.2% | [4]; [8] 99% | [4]; at 50.0 µM 90.7% | [5]; [8] 98% | [5]; at 50.0 µM 92.3% | [6]; [8] 99% | [6]; at 50.0 µM 91.7%

CN=S(=O)(OCCCCOS(=O)(=NC)c1ccccc1)c1ccccc1 (stereo not given)
inactive: [1]; [7] 16% | [1]; [8] 26% | [1]; at 50.0 µM 47.6% | [2]; [7] 9% | [2]; [8] 8% | [2]; at 50.0 µM -2.25% | [3]; [7] 20% | [3]; [8] 28% | [3]; at 50.0 µM -18.1% | [4]; [7] 8% | [4]; [8] 10% | [4]; at 50.0 µM -12.4% | [5]; [7] 11% | [5]; [8] 10% | [5]; at 50.0 µM -29.3% | [6]; [7] 39% | [6]; [8] 40% | [6]; at 50.0 µM -52.3%

O=[N+]([O-])c1cc(Cc2cc([N+](=O)[O-])c3cccnc3c2O)c(O)c2ncccc12
inactive: [4]; [7] 65%
active: [1]; [7] 96% | [1]; [8] 98% | [1]; at 50.0 µM 98.3% | [2]; [7] 89% | [2]; [8] 98% | [2]; at 50.0 µM 97.2% | [3]; [7] 85% | [3]; [8] 98% | [3]; at 50.0 µM 98.4% | [4]; [8] 97% | [4]; at 50.0 µM 93.5% | [5]; [7] 73% | [5]; [8] 98% | [5]; at 50.0 µM 97.4% | [6]; [7] 90% | [6]; [8] 97% | [6]; at 50.0 µM 97.8%

Cc1ccc(S(=O)(=O)N/N=C/Cc2ccccc2)cc1
inactive: [1]; [7] 2% | [2]; [7] -13% | [2]; at 50.0 µM 7% | [3]; [7] 3% | [4]; [7] -3% | [4]; at 50.0 µM 11.6% | [5]; [7] -5% | [5]; at 50.0 µM 12.1% | [6]; [7] 28%
active: [1]; [8] 96% | [1]; at 50.0 µM 87.5% | [2]; [8] 98% | [3]; [8] 98% | [3]; at 50.0 µM 79.8% | [4]; [8] 95% | [5]; [8] 97% | [6]; [8] 98% | [6]; at 50.0 µM 85.3%

CCOC1(c2ccccc2)c2ccccc2S(=O)(=O)N1C (stereo not given)
inactive: [1]; [7] -3% | [1]; [8] 4% | [1]; at 50.0 µM 11.1% | [2]; [7] -4% | [2]; [8] 16% | [2]; at 50.0 µM 0.95% | [3]; [7] 14% | [3]; [8] 33% | [3]; at 50.0 µM 11.2% | [4]; [7] 6% | [4]; [8] 12% | [4]; at 50.0 µM 56.9% | [5]; [7] 1% | [5]; [8] 10% | [5]; at 50.0 µM 40.8% | [6]; [7] 18% | [6]; [8] 11% | [6]; at 50.0 µM 9%
